TDP1 cell noCPT = qHTS for Inhibitors of human tyrosyl-DNA phosphodiesterase 1 (TDP1): qHTS in cells in absence of CPT; DT40 Tdp1-/- hTDP1 cells, no CPT, ATP luminescence, 48 h; Potency, µM (series often up to 46.2 µM), inactives show at the highest dose activity change, negative = growth inhibition, actives largely listed as inhibitors; hit rate 15% among 420,000; AID 686978, 2013; further: potency means the concentration at half of the fitted maximal effect; nearly all actives have a fitted effect of over 55% in size
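Compound effects on proliferation are scored in DT40 Tdp1-/-;hTDP1 cells in the absence of CPT. ATP levels (CellTiter-Glo luminescence) are recorded after a ≥48 hr, 37 °C incubation.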
IL-1B inflam inh = blocks inflammasome-driven IL-1 beta release; hit rate 4.7% among 360,000; AID 743279; activity change, % at 57.5 µM; THP-1 LPS/ATP IL-1B secretion, AlphaLISA, 16 h; hits give low values; in the data active means activity change below about -50%; inconclusive means mostly about -30% to -49%
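Secreted IL-1B measured by AlphaLISA bead assay after 16 h compound exposure of THP-1 cells; compounds (final up to 57.5 uM) added 1 h before LPS (250 ng/mL) and ATP (1.25 mM) stimulation; lower signal means less secretion.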
HT1080 IDH1KD tx = kills HT-1080 cells with IDH1 knockdown; hit rate 2% among 360,000; AID 686971; HT-1080 IDH1 knockdown viability, ATP luminescence, 48 h; Potency, µM (titrated, usually from 46.1 µM), for inactives: at the highest dose activity, negative = toxicity, actives largely listed as cytotoxic;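 further: potency means the concentration at half of the fitted maximal effect; 0% = DMSO wells and -100% = cell-free medium wells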
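IDH1KD HT-1080 cells, 750/well, RPMI + 5% FBS; compound pinned after 2 h settling; 48 h, 37 °C; CellTiter-Glo luminescence; % activity normalised to DMSO and no-cell wells; curves fitted, classed by r2 and efficacy.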
TDP1 cell CPT = DT40-hTDP1 cell growth loss with CPT | chicken DT40 Tdp1-/-;hTDP1 cells + 20 nM CPT, ATP luminescence, 48 h | Potency, µM (highest dose often 46.2 µM), without a hit: at the top dose activity change, negative = growth inhibition, usual class: inhibitors | hit rate 12% among 420,000 | AID 686979; further: potency means the concentration at half of the fitted maximal effect; nearly all actives have a fitted effect of over 55% in size
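Chicken DT40 Tdp1-/- cells complemented with human TDP1, 400 cells/well, exposed to compounds plus 20 nM camptothecin for at least 48 h at 37 C; viability read as ATP content by CellTiter-Glo luminescence.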
HT1080NT lethal = kills 2HG-producing HT-1080-NT fibrosarcoma cells; HT-1080-NT fibrosarcoma viability, CellTiter-Glo ATP luminescence, 48 h; Potency, µM (doses to about 46.1 µM), without a hit: top-dose activity, negative = less viability, most hits filed as cytotoxic; hit rate 1.6% among 360,000; AID 686970;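 further: NT is the 2HG producing partner of a matched IDH1 knockdown line; potency means the concentration at half of the fitted maximal effect; 0% = DMSO-treated cells and -100% = media-only wells without cells; nearly all actives have a fitted effect of over 55% in size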
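Compounds were tested in concentration-response format on HT-1080-NT cells for 48 hours at 37 degrees C. Cell viability came from CellTiter-Glo luminescence; curves were classified by r2, response magnitude and activity.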
An asterisk follows results filed as active; [ ] = remark or other dose. This is a sample that favours compounds with a hit; in the whole collection about 19% have one here. Unless noted, the call rests on the fitted dose curve; in most records, active means well fitted curve in the direction sought with a large enough effect; inconclusive means small, poorly fitted or top-dose-only effect, or another doubt; inactive means no such curve, though single readings can be large; an effect the other way counts as inactive or inconclusive. Unless noted, on the % scale 0 is the no-effect control and ±100 the full control effect.

`Cc1[nH]n(-c2cccc3ccccc23)c(=O)c1/C=N/NC(=O)c1cccc([N+](=O)[O-])c1` gave TDP1 cell noCPT 1.3µM*, IL-1B inflam inh 31.8, HT1080 IDH1KD tx inconclusive, TDP1 cell CPT 2.06µM* and HT1080NT lethal inconclusive.
Screening COC(=O)[C@@]12CCCCN1[C@H](c1ccc(-c3ccccc3)cc1)[C@H]1C(=O)N(C)C(=O)[C@H]12 returned TDP1 cell noCPT inconclusive, IL-1B inflam inh 9.3, HT1080 IDH1KD tx 18.4%, TDP1 cell CPT inconclusive and HT1080NT lethal 7.8%.
COc1cc2c(cc1OC)C(C)N(C(=O)/C=C/c1cc(OC)c(OC)c(OC)c1)CC2 (centres undefined) was read as TDP1 cell noCPT 8.2µM*, IL-1B inflam inh -22.2, HT1080 IDH1KD tx -7.3%, TDP1 cell CPT 14.6µM* and HT1080NT lethal -0.6%.
For COc1ccccc1NS(=O)(=O)c1cccc(NS(=O)(=O)c2cc(C(=O)O)ccc2OC)c1 the results were TDP1 cell noCPT 5.9%, IL-1B inflam inh 23.5, HT1080 IDH1KD tx -11.0%, TDP1 cell CPT 4.7% and HT1080NT lethal 0.2%.
`Cc1cccc(C)c1NC(=O)CN1CCN(c2ccc(C(F)(F)F)cn2)CC1` gave TDP1 cell noCPT 11.6µM*, IL-1B inflam inh 6.0, HT1080 IDH1KD tx -26.1%, TDP1 cell CPT 14.6µM* and HT1080NT lethal -4.8%.
`NC1=NC[C@H](Cc2ccccc2)N1CCc1cc(C(F)(F)F)cc(C(F)(F)F)c1` gave TDP1 cell noCPT 14.6µM*, IL-1B inflam inh -27.4, HT1080 IDH1KD tx -3.7%, TDP1 cell CPT 23.1µM* and HT1080NT lethal -4.0%.
`CCCCN(CC)S(=O)(=O)c1ccc(C(=O)Nc2nnc(CSC)o2)cc1` gave TDP1 cell noCPT 14.6µM*, IL-1B inflam inh 28.5, HT1080 IDH1KD tx inconclusive, TDP1 cell CPT inconclusive and HT1080NT lethal -29.6%.
`O=C(CSc1ccc(S(=O)(=O)N2CCCCC2)cn1)Nc1ccccc1Br` gave TDP1 cell noCPT inconclusive, IL-1B inflam inh 22.5, HT1080 IDH1KD tx -8.6%, TDP1 cell CPT inconclusive and HT1080NT lethal -8.5%.
CCOCCN1CCN(c2c(C)c(C)nc3cc(-c4cc(OC)cc(OC)c4)nn23)CC1 was read as TDP1 cell noCPT 25.9µM*, IL-1B inflam inh inconclusive, HT1080 IDH1KD tx -9.9%, TDP1 cell CPT inconclusive and HT1080NT lethal inconclusive.
For Cc1ccc(F)cc1NC(=O)N1CCN(c2ccnc3cc(Cl)ccc23)CC1 the results were TDP1 cell noCPT inconclusive, IL-1B inflam inh -27.9, HT1080 IDH1KD tx -20.6%, TDP1 cell CPT inconclusive and HT1080NT lethal 3.9%.
N#Cc1ccccc1NC(=O)C(=O)NCCc1csc(-c2ccc(F)cc2)n1 was read as TDP1 cell noCPT inconclusive and TDP1 cell CPT -13.9%.
Screening Cc1cc(C)cc(OCc2nnc(SCC(=O)OC(C)C)o2)c1 returned TDP1 cell noCPT -17.1%, IL-1B inflam inh -3.3, HT1080 IDH1KD tx -5.6%, TDP1 cell CPT -14.5% and HT1080NT lethal -0.2%.
Screening CC(=O)C(Sc1ccc2nnc(-c3ccc(F)cc3)n2n1)C(C)=O returned TDP1 cell noCPT -28.1%, IL-1B inflam inh 7.2, HT1080 IDH1KD tx -13.4%, TDP1 cell CPT inconclusive and HT1080NT lethal -4.1%.
Screening COc1ccc(Cl)cc1NC(=O)CCCC(=O)c1ccccc1 returned TDP1 cell noCPT inconclusive, IL-1B inflam inh inconclusive, HT1080 IDH1KD tx -7.2%, TDP1 cell CPT 20.6µM* and HT1080NT lethal 9.7%.
`CN(C)CCN(C(=O)c1ccc2c(c1)CCCC2)c1nc2cc3c(cc2s1)OCCO3` gave TDP1 cell noCPT 29.1µM*, IL-1B inflam inh -57.7*, HT1080 IDH1KD tx 1.4%, TDP1 cell CPT inconclusive and HT1080NT lethal 1.4%.
O=C(/C=C/c1cccc([N+](=O)[O-])c1)c1ccc([N+](=O)[O-])o1 was read as TDP1 cell noCPT 0.164µM*, IL-1B inflam inh -51.7*, HT1080 IDH1KD tx 5.8µM*, TDP1 cell CPT 0.164µM* and HT1080NT lethal 5.8µM*.

Screening results from PubChem.
